Drawing on publication PMC7862700, “An all-to-all approach to the identification of sequence-specific readers for epigenetic DNA modifications on cytosine”, this text covers binding signal for 7 sequences.

Common to all, as to test: DAPPL (digital affinity profiling via proximity ligation, sequencing); 10 mM Tris-HCl pH 7.5, 50 mM NaCl, 1 mM DTT, 4% glycerol, room temperature, 30 min; GST-TFs on glutathione beads, 16-mer random dsDNA library, 0.1% formaldehyde crosslink after washing; high values mean tight binding
Common to all, as to conditions: protein: recombinant; tags: N-terminal GST; dsDNA, one strand shown

One assay addresses T1, FLI1 (Homo sapiens, UniProt Q01543 1-452).
T1 sequence: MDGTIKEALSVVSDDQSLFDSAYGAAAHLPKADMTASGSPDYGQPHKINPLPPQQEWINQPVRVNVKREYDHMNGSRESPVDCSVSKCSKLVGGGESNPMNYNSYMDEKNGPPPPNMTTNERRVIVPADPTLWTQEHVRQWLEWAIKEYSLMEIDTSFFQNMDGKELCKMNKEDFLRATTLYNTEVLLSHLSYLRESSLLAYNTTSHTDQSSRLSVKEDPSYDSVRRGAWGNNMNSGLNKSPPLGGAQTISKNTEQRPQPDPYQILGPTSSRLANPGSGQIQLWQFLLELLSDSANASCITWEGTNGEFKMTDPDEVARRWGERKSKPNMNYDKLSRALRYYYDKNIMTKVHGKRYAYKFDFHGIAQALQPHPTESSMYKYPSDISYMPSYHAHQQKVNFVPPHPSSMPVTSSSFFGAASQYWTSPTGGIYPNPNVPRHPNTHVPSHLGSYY
Put shortly:
(§1)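 Binding signal is given per hexamer as its read frequency for a factor divided by its frequency in the tag-only sample. GST-fused human transcription factors were expressed in yeast, captured on glutathione beads, barcoded with DNA and pooled with that sample, then incubated with 200 nmole of a 16-mer random double-stranded DNA library in Tris/NaCl/DTT/glycerol buffer for 30 min at room temperature. The pools were then washed, crosslinked, proximity-ligated, amplified by PCR and sequenced on an Illumina NextSeq500.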

The target of a further assay is T2, ELK1 (Homo sapiens, UniProt P19419 1-428).
T2 sequence: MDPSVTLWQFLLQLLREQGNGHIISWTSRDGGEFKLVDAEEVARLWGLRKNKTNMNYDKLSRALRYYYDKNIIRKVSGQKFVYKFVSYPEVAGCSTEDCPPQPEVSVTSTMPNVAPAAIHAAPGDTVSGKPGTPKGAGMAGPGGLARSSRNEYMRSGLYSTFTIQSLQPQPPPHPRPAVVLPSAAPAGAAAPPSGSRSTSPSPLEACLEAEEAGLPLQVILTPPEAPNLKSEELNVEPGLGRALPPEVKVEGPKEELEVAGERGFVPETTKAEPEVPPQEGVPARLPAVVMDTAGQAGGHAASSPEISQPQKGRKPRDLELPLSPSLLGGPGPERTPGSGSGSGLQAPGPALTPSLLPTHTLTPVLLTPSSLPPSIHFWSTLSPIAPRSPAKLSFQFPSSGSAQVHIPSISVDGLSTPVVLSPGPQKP
Put shortly: as §1

Another assay concerns the target T3, GABPA (Homo sapiens, UniProt Q06546 1-454).
T3 sequence: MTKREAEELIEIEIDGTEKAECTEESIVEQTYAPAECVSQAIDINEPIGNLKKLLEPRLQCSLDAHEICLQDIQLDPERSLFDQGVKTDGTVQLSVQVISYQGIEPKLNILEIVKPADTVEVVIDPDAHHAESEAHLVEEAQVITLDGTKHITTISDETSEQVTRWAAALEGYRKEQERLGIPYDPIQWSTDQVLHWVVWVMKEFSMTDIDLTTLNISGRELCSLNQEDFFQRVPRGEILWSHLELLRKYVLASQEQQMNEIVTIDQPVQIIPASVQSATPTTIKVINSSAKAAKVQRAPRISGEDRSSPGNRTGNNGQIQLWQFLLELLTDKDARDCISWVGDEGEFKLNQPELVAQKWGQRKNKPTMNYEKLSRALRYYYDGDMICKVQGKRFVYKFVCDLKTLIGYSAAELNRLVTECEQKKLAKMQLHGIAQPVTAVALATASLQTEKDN
The method in brief:
as §1

The target of a further assay is T4, ERG (Homo sapiens, UniProt P11308 1-479).
T4 sequence: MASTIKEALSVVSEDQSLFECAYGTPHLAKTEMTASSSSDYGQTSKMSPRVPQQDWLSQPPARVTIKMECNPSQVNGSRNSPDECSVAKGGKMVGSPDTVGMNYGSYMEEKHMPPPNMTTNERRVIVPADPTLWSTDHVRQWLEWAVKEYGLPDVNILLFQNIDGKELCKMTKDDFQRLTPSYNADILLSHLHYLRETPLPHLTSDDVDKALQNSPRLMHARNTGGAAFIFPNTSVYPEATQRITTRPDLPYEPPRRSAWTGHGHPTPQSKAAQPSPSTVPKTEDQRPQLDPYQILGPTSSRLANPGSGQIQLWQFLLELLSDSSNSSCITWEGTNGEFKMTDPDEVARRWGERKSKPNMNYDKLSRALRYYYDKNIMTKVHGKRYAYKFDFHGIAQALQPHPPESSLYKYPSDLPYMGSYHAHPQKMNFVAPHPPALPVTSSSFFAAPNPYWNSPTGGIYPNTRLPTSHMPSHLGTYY
Put shortly: as §1

A further assay deals with ELF1 (Homo sapiens, UniProt P32519 1-619). Put shortly: as §1
Sequence of ELF1 (P32519 whole entry): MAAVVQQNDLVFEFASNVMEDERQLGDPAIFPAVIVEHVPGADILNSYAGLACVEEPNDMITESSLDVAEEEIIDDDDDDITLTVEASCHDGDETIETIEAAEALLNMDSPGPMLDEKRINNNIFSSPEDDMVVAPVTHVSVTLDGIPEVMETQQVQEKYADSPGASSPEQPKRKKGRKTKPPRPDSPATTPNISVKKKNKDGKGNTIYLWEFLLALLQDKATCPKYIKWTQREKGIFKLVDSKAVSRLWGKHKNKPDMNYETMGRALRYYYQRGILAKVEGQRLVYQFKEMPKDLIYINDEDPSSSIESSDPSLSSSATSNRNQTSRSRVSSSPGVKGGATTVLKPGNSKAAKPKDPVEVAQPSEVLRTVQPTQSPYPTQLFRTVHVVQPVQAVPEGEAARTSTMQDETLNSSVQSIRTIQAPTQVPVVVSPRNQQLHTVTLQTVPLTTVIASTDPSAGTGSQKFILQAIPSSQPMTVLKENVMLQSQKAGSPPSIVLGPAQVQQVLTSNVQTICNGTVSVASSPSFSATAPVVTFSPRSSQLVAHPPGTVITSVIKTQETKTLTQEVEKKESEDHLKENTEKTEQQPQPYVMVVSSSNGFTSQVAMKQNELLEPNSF
The target in a further assay is T5, EHF (Homo sapiens, UniProt Q9NZC4 1-300).
T5 sequence: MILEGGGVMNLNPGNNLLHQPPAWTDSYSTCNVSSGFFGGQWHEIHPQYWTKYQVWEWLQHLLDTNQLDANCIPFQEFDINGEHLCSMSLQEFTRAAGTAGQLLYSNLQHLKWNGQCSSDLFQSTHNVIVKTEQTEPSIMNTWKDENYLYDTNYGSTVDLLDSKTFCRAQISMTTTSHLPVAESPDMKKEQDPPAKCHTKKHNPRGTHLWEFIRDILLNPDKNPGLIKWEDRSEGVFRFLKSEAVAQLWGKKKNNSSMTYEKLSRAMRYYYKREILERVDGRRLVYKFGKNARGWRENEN
Put shortly: as §1

The target in a further assay is SPI1 (Homo sapiens, UniProt P17947 1-270). Put shortly:
as §1

Another assay concerns the target SPIB (Homo sapiens, UniProt Q01892 1-262). The method in brief:
as §1

A further assay has as its target T6, ELK3 (Homo sapiens, UniProt P41970 1-407).
T6 sequence: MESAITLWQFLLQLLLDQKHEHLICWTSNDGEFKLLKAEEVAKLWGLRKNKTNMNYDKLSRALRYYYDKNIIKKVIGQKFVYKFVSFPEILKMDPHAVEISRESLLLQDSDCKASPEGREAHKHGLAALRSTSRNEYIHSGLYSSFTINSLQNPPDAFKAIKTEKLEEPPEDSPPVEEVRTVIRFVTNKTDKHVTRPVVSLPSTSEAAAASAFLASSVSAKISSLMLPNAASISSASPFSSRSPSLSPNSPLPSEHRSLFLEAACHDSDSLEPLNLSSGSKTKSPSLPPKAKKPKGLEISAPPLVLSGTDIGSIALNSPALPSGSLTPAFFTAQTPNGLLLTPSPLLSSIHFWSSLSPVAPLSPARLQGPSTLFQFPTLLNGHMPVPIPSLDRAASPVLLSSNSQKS
The method in brief: as §1

Sequence of SPIB (Q01892 whole entry): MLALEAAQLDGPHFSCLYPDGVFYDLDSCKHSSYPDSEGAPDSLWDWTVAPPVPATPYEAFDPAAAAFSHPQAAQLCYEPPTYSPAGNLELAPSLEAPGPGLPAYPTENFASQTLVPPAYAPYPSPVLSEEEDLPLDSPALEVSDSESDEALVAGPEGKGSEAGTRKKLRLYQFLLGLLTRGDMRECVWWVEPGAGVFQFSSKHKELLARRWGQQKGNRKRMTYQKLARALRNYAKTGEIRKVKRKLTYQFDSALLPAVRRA

As to TTATGC, the binding signal was 1.34 fold enrichment (6-mer frequency, TF over GST control) with FLI1; 1.34 fold enrichment (6-mer frequency, TF over GST control) with ELK1; 1.22 fold enrichment (6-mer frequency, TF over GST control) with GABPA; 1.31 fold enrichment (6-mer frequency, TF over GST control) in the assay with ERG; 1.15 fold enrichment (6-mer frequency, TF over GST control) in the assay with ELF1; 1.43 fold enrichment (6-mer frequency, TF over GST control) with EHF. Further, the binding signal is 1.34 fold enrichment (6-mer frequency, TF over GST control) in the assay with SPI1; 1.26 fold enrichment (6-mer frequency, TF over GST control) with SPIB; 1.16 fold enrichment (6-mer frequency, TF over GST control) with ELK3.

Consider TAACTG, for which the binding signal with FLI1 was 1.12 fold enrichment (6-mer frequency, TF over GST control); with ELK1 it was 1.19 fold enrichment (6-mer frequency, TF over GST control); with GABPA, 1.24 fold enrichment (6-mer frequency, TF over GST control); with ERG, 1.25 fold enrichment (6-mer frequency, TF over GST control); in the assay with ELF1, 1.27 fold enrichment (6-mer frequency, TF over GST control); with EHF it was 1.15 fold enrichment (6-mer frequency, TF over GST control). The binding signal with SPI1 was 1.21 fold enrichment (6-mer frequency, TF over GST control); with SPIB it was 1.33 fold enrichment (6-mer frequency, TF over GST control); with ELK3, 1.26 fold enrichment (6-mer frequency, TF over GST control).

Regarding TCTGCC, the binding signal with FLI1 is 1.49 fold enrichment (6-mer frequency, TF over GST control); with ELK1, 1.36 fold enrichment (6-mer frequency, TF over GST control); with GABPA it was 1.51 fold enrichment (6-mer frequency, TF over GST control); with ERG it was 1.49 fold enrichment (6-mer frequency, TF over GST control); with ELF1, 1.54 fold enrichment (6-mer frequency, TF over GST control); with EHF, 1.37 fold enrichment (6-mer frequency, TF over GST control). In addition, the binding signal in the assay with SPI1 was 1.37 fold enrichment (6-mer frequency, TF over GST control); with SPIB it was 1.32 fold enrichment (6-mer frequency, TF over GST control); with ELK3, 1.18 fold enrichment (6-mer frequency, TF over GST control).

As for TCTGAA, the binding signal is 1.11 fold enrichment (6-mer frequency, TF over GST control) with FLI1; 1.22 fold enrichment (6-mer frequency, TF over GST control) with ELK1; 1.13 fold enrichment (6-mer frequency, TF over GST control) with GABPA; 1.15 fold enrichment (6-mer frequency, TF over GST control) in the assay with ERG; 1.18 fold enrichment (6-mer frequency, TF over GST control) with ELF1; 1.18 fold enrichment (6-mer frequency, TF over GST control) with EHF. Further, the binding signal is 1.18 fold enrichment (6-mer frequency, TF over GST control) in the assay with SPI1; 1.26 fold enrichment (6-mer frequency, TF over GST control) with SPIB; 1.17 fold enrichment (6-mer frequency, TF over GST control) with ELK3.

For the sequence TCTTAT, the binding signal is 1.41 fold enrichment (6-mer frequency, TF over GST control) in the assay with FLI1; 1.33 fold enrichment (6-mer frequency, TF over GST control) in the assay with ELK1; 1.25 fold enrichment (6-mer frequency, TF over GST control) with GABPA; 1.27 fold enrichment (6-mer frequency, TF over GST control) in the assay with ERG; 1.28 fold enrichment (6-mer frequency, TF over GST control) with ELF1; 1.16 fold enrichment (6-mer frequency, TF over GST control) in the assay with EHF. The binding signal in the assay with SPI1 was 1.28 fold enrichment (6-mer frequency, TF over GST control); in the assay with SPIB, 1.22 fold enrichment (6-mer frequency, TF over GST control); in the assay with ELK3 it was 1.31 fold enrichment (6-mer frequency, TF over GST control).

Take TAAAAA: the binding signal in the assay with FLI1 is 1.27 fold enrichment (6-mer frequency, TF over GST control); with ELK1, 1.13 fold enrichment (6-mer frequency, TF over GST control); with GABPA, 1.36 fold enrichment (6-mer frequency, TF over GST control); with ERG it was 1.26 fold enrichment (6-mer frequency, TF over GST control); with ELF1, 1.26 fold enrichment (6-mer frequency, TF over GST control); in the assay with EHF it was 1.29 fold enrichment (6-mer frequency, TF over GST control). For the same sequence, the binding signal in the assay with SPI1 was 1.53 fold enrichment (6-mer frequency, TF over GST control); in the assay with SPIB, 1.35 fold enrichment (6-mer frequency, TF over GST control); with ELK3, 1.32 fold enrichment (6-mer frequency, TF over GST control).

Consider TCCGGC, for which the binding signal was 2.29 fold enrichment (6-mer frequency, TF over GST control) with FLI1; 2.4 fold enrichment (6-mer frequency, TF over GST control) with ELK1; 2.12 fold enrichment (6-mer frequency, TF over GST control) with GABPA; 2.58 fold enrichment (6-mer frequency, TF over GST control) with ERG; 2 fold enrichment (6-mer frequency, TF over GST control) with ELF1; 2.18 fold enrichment (6-mer frequency, TF over GST control) in the assay with EHF. The binding signal is 2.19 fold enrichment (6-mer frequency, TF over GST control) with SPI1; 2.42 fold enrichment (6-mer frequency, TF over GST control) with SPIB; 2.45 fold enrichment (6-mer frequency, TF over GST control) in the assay with ELK3.
